Laboratory results from PubChem BioAssay.
A number with no mark means an inactive call. The source made the active and inactive calls. Rule as the data show it, unless noted: active = inhibition above about 36%; inactive = the rest.

Assays:
[1] = test system: transactivating tegument protein VP16 (Human herpesvirus 1); assay: VP16 transactivation reporter inhibitors, counter-screen for SRC2 inhibitor project, cell-based, luminescence, single concentration (AID 652007); settings: cell-based VP16 transactivation luciferase reporter, at 8.9 µM, hits give high values
[2] = target: Nuclear receptor coactivator 2 (Homo sapiens) (UniProt Q15596); assay: SRC2 coactivator transcriptional activity inhibitors, confirmation, cell-based, luminescence, HEK293, triplicate (AID 652008;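 active = mean inhibition above 46.5%, the solvent-only control mean plus 3 SD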;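 also: 0% = DMSO-treated cells and 100% = Gossypol at 36 µM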); settings: HEK293 GAL4-SRC2 luciferase reporter, at 8.9 µM, hits give high values
Nuclear receptor coactivator 2 (Homo sapiens), sequence (Q15596 whole entry, looked up, the tested form may be a part): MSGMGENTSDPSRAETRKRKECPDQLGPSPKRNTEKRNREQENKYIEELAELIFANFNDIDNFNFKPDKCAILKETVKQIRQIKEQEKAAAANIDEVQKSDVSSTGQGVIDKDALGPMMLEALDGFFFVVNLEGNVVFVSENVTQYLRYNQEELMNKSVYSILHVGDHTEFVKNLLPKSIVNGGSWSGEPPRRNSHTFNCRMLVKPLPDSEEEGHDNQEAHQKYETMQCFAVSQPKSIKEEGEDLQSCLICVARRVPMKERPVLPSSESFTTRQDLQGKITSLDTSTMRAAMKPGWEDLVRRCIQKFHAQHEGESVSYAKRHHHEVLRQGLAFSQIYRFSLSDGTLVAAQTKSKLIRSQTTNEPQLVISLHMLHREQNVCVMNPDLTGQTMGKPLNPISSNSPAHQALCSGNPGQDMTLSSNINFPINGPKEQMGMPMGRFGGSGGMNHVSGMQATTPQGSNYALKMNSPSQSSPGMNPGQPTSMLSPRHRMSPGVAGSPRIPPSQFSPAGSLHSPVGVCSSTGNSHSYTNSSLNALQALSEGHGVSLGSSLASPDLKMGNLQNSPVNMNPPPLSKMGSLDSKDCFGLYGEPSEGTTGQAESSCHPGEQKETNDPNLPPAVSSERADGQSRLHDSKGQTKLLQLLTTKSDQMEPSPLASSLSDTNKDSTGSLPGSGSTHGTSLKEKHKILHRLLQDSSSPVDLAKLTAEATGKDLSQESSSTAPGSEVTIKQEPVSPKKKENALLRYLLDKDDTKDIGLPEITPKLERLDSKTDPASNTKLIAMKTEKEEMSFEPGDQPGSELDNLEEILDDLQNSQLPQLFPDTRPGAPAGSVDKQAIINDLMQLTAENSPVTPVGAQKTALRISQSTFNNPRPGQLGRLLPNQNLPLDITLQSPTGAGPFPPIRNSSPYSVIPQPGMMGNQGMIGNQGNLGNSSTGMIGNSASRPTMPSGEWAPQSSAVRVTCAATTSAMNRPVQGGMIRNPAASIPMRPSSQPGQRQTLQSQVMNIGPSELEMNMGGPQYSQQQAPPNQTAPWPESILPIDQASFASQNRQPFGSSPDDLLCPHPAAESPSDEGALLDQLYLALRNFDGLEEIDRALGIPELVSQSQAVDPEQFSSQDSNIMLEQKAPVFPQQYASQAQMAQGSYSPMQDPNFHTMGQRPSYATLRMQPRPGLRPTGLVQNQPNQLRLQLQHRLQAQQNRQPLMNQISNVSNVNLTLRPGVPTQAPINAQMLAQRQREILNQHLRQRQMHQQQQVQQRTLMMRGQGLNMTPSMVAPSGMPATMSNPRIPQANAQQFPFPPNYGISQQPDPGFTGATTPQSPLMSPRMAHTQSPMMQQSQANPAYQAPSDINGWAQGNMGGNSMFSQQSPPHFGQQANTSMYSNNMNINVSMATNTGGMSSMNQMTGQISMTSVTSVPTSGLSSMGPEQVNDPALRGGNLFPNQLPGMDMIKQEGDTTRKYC

Row | Structure (SMILES) | inhibition [1] [%] | inhibition [2]
1 | CN(Cc1ccc(Cl)s1)C(=O)CCl | 14.2 | 22%
2 | COc1ccc(OC)c(-n2nnnc2SCC(=O)Nc2cc(C)ccc2OC)c1 | -22.1 | 2.63%
3 | CCOC(=O)C(C(=O)OCC)C(Nc1cccc(Br)c1)c1ccccc1 (centres undefined) | 8.47 | 19.3%
4 | Cc1ccc(CN2CCC(C(=O)Nc3ccc(Oc4cccnc4)cc3)CC2)cc1 | 7.59 | -0.58%
5 | COC(=O)COc1ccc(S(=O)(=O)Nc2ccc3c(c2)OCCO3)cc1C | -11.5 | 6.48%
6 | CC1CCCC(C)N1C(=O)c1cccc2c1-c1ccccc1/C2=N/O (centres undefined) | -10.5 | 8.15%
7 | Cc1cc(C)nc(NC(=O)c2c(F)c(F)c(F)c(C(=O)Nc3cc(C)cc(C)n3)c2F)c1 | 19.3 | 48.3% (active)
8 | COc1ccc(CNCc2ccc(C(F)(F)F)cc2)cc1OC | 0.19 | -3.81%
9 | CN(Cc1ccccc1F)C(=O)C1CCC(CNS(=O)(=O)c2cccc3cccnc23)CC1 (centres undefined) | 3.95 | -2.23%
10 | CCOc1ccc(-n2cc(C(=O)NCc3ccco3)c3cc(OC)c(OC)cc3c2=O)cc1 | 2.87 | -7.4%
11 | COCCNC(=O)/C(C#N)=C/c1cc(C(C)C)c(OC)cc1C | -4.35 | 16.8%
12 | COc1cccc(Nc2nc(NCCO)c3ccccc3n2)c1 | -14.1 | 31.5%
